High-throughput results as filed in PubChem.
Sampled rows, rich in hits. Any-hit rate of the full collection: about 12%.
L3MBTL1 block – inhibitors of human L3MBTL1. Potency, µM (highest dose often 57.1 µM), without a hit: at the highest dose activity, negative = inhibition, usual class: inhibitors. AlphaScreen L3MBTL1–H3K9me1 peptide binding. Q9Y468. 230,000 tested, 0.66% active; note: % is set by controls: 0 for no effect and ±100 for the full control effect; nearly all actives have a fitted effect of over 60% in size
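Read-out is AlphaScreen signal from streptavidin donor and nickel chelate acceptor beads (10 ug/mL final each) bridging L3MBTL1 (50 nM) and biotinylated K9-monomethylated H3(1-15) peptide (75 nM), after 30 min compound exposure at room temperature.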
BAZ2B inh – inhibitors of human BAZ2B bromodomain; Q9UIF8; AlphaScreen BAZ2B-H3K14Ac peptide displacement; Potency, µM (doses to about 114 µM), for inactives: at the highest dose activity change, negative = inhibition, most hits filed as inhibitors; 360,000 tested, 4.4% active; AID 504333; note: % is set by controls: 0 for no effect and ±100 for the full control effect; nearly all actives have a fitted effect of over 60% in size
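Inhibition is scored as reduced AlphaScreen emission. The BAZ2B/b-H3(5-23)K14Ac complex (50 nM each) in PBS pH 7.4, 0.01% Tween-20 meets compound (up to 110 uM) for 30 min at RT before bead addition.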
G9a block – G9a (human) methyltransferase inhibition; Q96KQ7; G9a H3K9 monomethylation, AlphaScreen, 2 h; Potency, µM (doses to about 102 µM), for inactives: at the top dose activity, negative = inhibition, most hits filed as inhibitors; 350,000 tested, 8.8% active; note: % is set by controls: 0 for no effect and ±100 for the full control effect; nearly all actives have a fitted effect of over 75% in size
Target sequence (Q96KQ7 913-1193 limits assumed): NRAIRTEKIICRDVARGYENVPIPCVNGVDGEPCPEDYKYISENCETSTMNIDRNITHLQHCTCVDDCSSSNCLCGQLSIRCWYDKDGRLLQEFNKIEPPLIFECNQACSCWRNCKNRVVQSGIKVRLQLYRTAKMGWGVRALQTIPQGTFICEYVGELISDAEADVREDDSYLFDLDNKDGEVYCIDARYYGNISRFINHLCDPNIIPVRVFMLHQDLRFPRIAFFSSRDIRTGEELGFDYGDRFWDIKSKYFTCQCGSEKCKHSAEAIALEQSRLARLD
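Enzyme 20 nM + cpd, 15 min RT; add b-H3K9 pep 500 nM / SAM 20 uM; 2 h RT; anti-H3K9me1 Ab 0.5 ug/mL + SA donor / anti-rabbit acceptor beads 20 ug/mL each, 10 min; AlphaScreen read.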
Sfp PPTase inh – inhibitors of Bacillus subtilis Sfp phosphopantetheinyl transferase | Biochemical Sfp PPTase activity, qHTS | Potency, µM, for inactives: largest response in the series, negative = inhibition, most hits filed as inhibitors | 310,000 tested, 3.5% active;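 note: the enzyme is Sfp with the accession as filed and its product quenches rhodamine fluorescence; 0% = enzyme reaction without inhibitor and -100% = no enzyme wells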
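Step 1, compound plus 15 nM Sfp-PPTase, 15 min, room temperature. Step 2, add rhodamine-CoA (5 uM) and BHQ-2-YbbR (12.5 uM). Step 3, read 525/598 nm fluorescence at 0 and 30 min.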
HP1b chromo inh – HP1-beta chromodomain-methylated histone interaction inhibition. P83916. AlphaScreen HP1-beta / biotin-H3K9me3 peptide binding. Potency, µM (highest dose often 114 µM), inactives show at the top dose activity change, negative = inhibition, hits mostly inhibitors. 390,000 tested, 0.56% active. AID 540317; note: nearly all actives have a fitted effect of over 70% in size
Target sequence (P83916 whole entry, looked up): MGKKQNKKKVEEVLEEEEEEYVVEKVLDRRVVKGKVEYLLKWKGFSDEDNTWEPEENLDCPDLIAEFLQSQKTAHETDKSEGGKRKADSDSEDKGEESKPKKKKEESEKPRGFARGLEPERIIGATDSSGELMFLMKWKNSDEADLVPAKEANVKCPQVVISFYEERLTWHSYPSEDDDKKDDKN
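HP1-beta protein (50 nM final) preincubated 30 min at room temperature with biotinylated H3(1-18)K9me3 peptide (50 nM) in PBS pH 7.4, 0.01% Tween-20, then compound added for 30 min. AlphaScreen streptavidin donor/nickel chelate acceptor beads (10 ug/mL final), 30 min dark, luminescence read.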
JMJD2A Tudor – blocks the human JMJD2A Tudor domain | Potency, µM (series often up to 114 µM), for inactives: at the highest dose activity change, negative = inhibition, usual class: inhibitors | AlphaScreen JMJD2A-Tudor / H3K4me3 peptide binding | O75164 | 390,000 tested, 4.4% active; note: % is set by controls: 0 for no effect and ±100 for the full control effect; nearly all actives have a fitted effect of over 50% in size
* marks the source's active call; other numbers are inactive results; ? = inconclusive; · = no result given; [ ] = remark or other dose. Calls come from the whole dose curve; as a rule, active = well fitted curve in the direction sought with a large enough effect; inconclusive = small, poorly fitted or top-dose-only effect, or another doubt; inactive = no such curve, though single readings can be large; an effect the other way counts as inactive or inconclusive. Potency is the fitted concentration of half-maximal effect.

SMILES	L3MBTL1 block	BAZ2B inh	G9a block	Sfp PPTase inh	HP1b chromo inh	JMJD2A Tudor
CN1CCN(S(=O)(=O)c2ccc(CNC(=O)c3ccccc3)s2)CC1	·	1.6%	15.6%	10.6%	27.7%	-11.0%
CCN(CC(=O)NC(C)(C)C)Cc1cc(=O)n2c(-c3ccccc3)csc2n1	·	?	-22.3%	4.2%	-9.1%	-27.2%
O=[N+]([O-])c1cc(/C=N/n2cnnc2)ccc1N1CCCC1	-8.4%	-37.9%	-12.6%[59 µM]	-3.0%	48.7%	-23.5%
CCOC(=O)c1ccc(N2C(=O)C3CC=CCC3C2=O)cc1 (stereo not drawn)	4.1%	-2.0%	-1.3%[59 µM]	3.9%	19.3%	-7.6%
Cc1ccc(-n2c(C)cc(/C=C3\SC(=O)NC3=O)c2C)cc1	·	-3.0%	13.4%	-6.6%	13.7%	-18.8%
c1ccc(CNc2nc3c(-c4ccccc4)nnn3c3ccccc23)cc1	·	4.8%	?	·	30.3%	-6.6%
CN(C)CCNC(=O)c1scc2c1CCCC2	·	?	·	2.6%	24.7%	89.1µM*
CN(C)S(=O)(=O)c1ccc(Cl)c(NC(=O)COC(=O)c2ccc(O)cc2)c1	-5.1%	-15.2%	-2.9%	0.0%	19.8%	2.8%
Cc1cc(CNC(=O)CC2C(=O)NCCN2Cc2ccccc2)nn1C (stereo not drawn)	·	-2.3%	44.7µM*	6.0%	51.4%	-9.7%
c1ccc(-c2nc3nc4ccccc4nc3n2CC2CCCO2)cc1 (stereo not drawn)	-4.5%	-2.9%	-0.1%	14.2%	23.5%	0.0%
O=C(Oc1cccc2cccnc12)c1ccc(Br)o1	-8.0%	50.1µM*	?	-16.1%	29.0%	-23.4%
CC1CCCCC1NC(=O)C1Cc2ccccc2CN1S(C)(=O)=O (stereo not drawn)	5.6%	7.8%	3.4%[12.7 µM]	10.1%	12.8%	-4.5%
O=c1[nH]c2ccc(Br)cc2c(-c2ccccc2)c1CN1CCOCC1	3.1%	-11.4%	50.1µM*	-10.7%	12.6%	?
Cc1cc(OCC(=O)N(Cc2ccc(N(C)C)cc2)C2CCS(=O)(=O)C2)cc(C)c1Cl (stereo not drawn)	·	10µM*	?	·	-25.2%	39.8µM*
CCCCCCCCCCC[N+](C)(C)CC/C=C1/c2ccccc2Sc2ccc(Cl)cc21	·	-22.9%	35.5µM*	39.8µM*	12.2%	?
CC1CCN(C(=O)c2cnn(-c3cccc(Cl)c3)c2C2CCN(C(=O)OC(C)(C)C)CC2)CC1	·	5.3%[57.1 µM]	1.1%[59 µM]	·	13.0%	-22.7%
CN(C)CC(=O)Nc1ccc(S(N)(=O)=O)cc1	·	-2.0%	23.9%	4.0%	-4.0%	14.1µM*
COc1ccc(C(=O)Oc2ccc(/C=N/Nc3ccc(Cl)c(C(=O)O)c3)cc2OC)cc1	·	50.1µM*	35.5µM*	-12.7%	-10.5%	?
Cc1ccc(-c2nc3ccccc3[nH]2)cc1NC(=O)/C=C/c1ccco1	?	50.1µM*	-6.2%[2.33 µM]	50.1µM*	-21.1%	?
CCNc1nnc(SCC(=O)NC2CCCCCC2)s1	-13.6%	9.4%	3.55µM*	·	-0.5%	-7.6%
N#CC(=Nc1ccccc1)c1ccccc1	·	·	·	·	18.9%	0.0%
CCC1(c2ccccc2)SC(=O)NC1=O (stereo not drawn)	·	·	·	·	32.1%	-9.7%
Cc1c(Cl)ccc2c1NC(=O)[C@]21N[C@@H](CCC(N)=O)[C@H]2C(=O)N(c3ccc(F)cc3)C(=O)[C@H]21	-1.9%	2.8%	14.1µM*	-9.8%	47.0%	-7.9%
CN(/N=C/c1cccc(Br)c1)C1=NS(=O)(=O)c2ccccc21	·	4.2%	1.8%	2.3%	69.6%	-2.3%
Cc1ccc(C)c(Nc2nc(-c3ccccc3)c3cc(Br)ccc3n2)c1	·	28.6%	72.5%[59 µM]	·	66.4%	35.9%
